Compounds without any hit were thinned out: in the full panel of roughly 83,000, 20% have a hit.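 Negative percent growth values reflect cell death: -40 means 40% of the cells present at the start died, and -100 means all died.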 Activity calls are given as the source filed them. The calls were made as follows: active = growth percent below 10; inactive = the rest.
Columns and labels:
Assay in all cases: NCI-60 one-dose screen, 48 h (100 = growth as untreated, 0 = no growth, -100 = all killed)
Details in all cases: 10 µM unless noted
NCI-H23 lung = tested on: NCI-H23 lung
NCI-H226 lung = tested on: NCI-H226 lung
NCI-H322M lung = tested on: NCI-H322M lung
HOP-62 NSCLC = tested on: HOP-62 NSCLC
NCI-H460 lung = tested on: NCI-H460 lung
HOP-92 NSCLC = tested on: HOP-92 NSCLC
NCI-H522 lung = tested on: NCI-H522 lung
A549/ATCC NSCLC = tested on: A549/ATCC NSCLC
786-0 renal = tested on: 786-0 renal
COLO 205 colon = tested on: COLO 205 colon

Measured: growth

CN(C)c1ccc(/C=C/c2ccnc3ccccc23)cc1
active: NCI-H522 lung -24%
inactive: NCI-H23 lung 58.6% | NCI-H226 lung 23.5% | NCI-H322M lung 97.3% | HOP-62 NSCLC 61.8% | NCI-H460 lung 21.7% | HOP-92 NSCLC 27.2% | A549/ATCC NSCLC 24.7% | 786-0 renal 54.7% | COLO 205 colon 40.6%

CCOC(=O)C1(C)CCCC1N (centres undefined)
inactive: NCI-H23 lung 102% | NCI-H226 lung 99.1% | NCI-H322M lung 101% | HOP-62 NSCLC 109% | NCI-H460 lung 109% | NCI-H522 lung 102% | A549/ATCC NSCLC 110% | 786-0 renal 103% | COLO 205 colon 131%
active: HOP-92 NSCLC -14.2%

O=C1c2ccccc2C(=O)c2c(O)c(Cl)cc(O)c21
inactive: NCI-H23 lung 96.6% | NCI-H226 lung 104% | NCI-H322M lung 111% | HOP-62 NSCLC 96.2% | NCI-H460 lung 100% | HOP-92 NSCLC 87.7% | NCI-H522 lung 85.4% | A549/ATCC NSCLC 108% | 786-0 renal 99.2% | COLO 205 colon 101%

CCCCCCCCCCCC[n+]1ccc(CCCCCCCCC)cc1
active: NCI-H23 lung -80.8% | NCI-H226 lung -65.2% | HOP-62 NSCLC -84.8% | NCI-H460 lung -63.6% | HOP-92 NSCLC -55.5% | NCI-H522 lung -33.1% | A549/ATCC NSCLC -44.8% | 786-0 renal -85.1% | COLO 205 colon -76.5%
inactive: NCI-H322M lung 56.1%

O=C(Nc1ccc(Cl)c(Cl)c1)OCc1ccco1
active: NCI-H522 lung 5.5%
inactive: NCI-H23 lung 58.5% | NCI-H226 lung 63.9% | NCI-H322M lung 56.6% | HOP-62 NSCLC 49.3% | NCI-H460 lung 26.4% | HOP-92 NSCLC 58.9% | A549/ATCC NSCLC 34.9% | 786-0 renal 57.5% | COLO 205 colon 64.8%

Cc1cc(C(=C2C=CC(=Nc3ccccc3)C=C2)c2ccc(Nc3ccccc3)cc2)ccc1N
active: NCI-H23 lung -32.2% | NCI-H226 lung -84.4% | NCI-H322M lung -34.4% | HOP-62 NSCLC -85.2% | NCI-H460 lung -83.9% | HOP-92 NSCLC -92.9% | NCI-H522 lung -81.3% | A549/ATCC NSCLC -91.9% | 786-0 renal -84.1% | COLO 205 colon -65.1%

O=C(O)c1cc2c(s1)C(=O)c1sccc1C2=O
inactive: NCI-H226 lung 103% | NCI-H322M lung 85.9% | NCI-H460 lung 104% | HOP-92 NSCLC 54.4% | A549/ATCC NSCLC 28.7% | 786-0 renal 93.2% | COLO 205 colon 104%
active: NCI-H23 lung -41.9% | HOP-62 NSCLC -89% | NCI-H522 lung -63.4%

NC(=S)N/N=C/c1ncccc1O
inactive: NCI-H226 lung 39% | NCI-H322M lung 40.2% | HOP-62 NSCLC 17.8% | NCI-H522 lung 26% | A549/ATCC NSCLC 28% | COLO 205 colon 11.2%
active: NCI-H23 lung -6.55% | NCI-H460 lung 8.78% | HOP-92 NSCLC 2.7% | 786-0 renal -17.1%

OC(Cc1cc(CC(O)(C(F)(F)F)C(F)(F)F)nc(CC(O)(C(F)(F)F)C(F)(F)F)c1)(C(F)(F)F)C(F)(F)F
inactive: NCI-H226 lung 11.6% | NCI-H322M lung 13.3%
active: NCI-H23 lung -5.07% | HOP-62 NSCLC -37.3% | NCI-H460 lung 0.458% | HOP-92 NSCLC -27.9% | NCI-H522 lung -18.6% | A549/ATCC NSCLC 3.09% | 786-0 renal 1.13% | COLO 205 colon -92.6%

O=C(/C(Cl)=N/O)c1ccc(-c2ccccc2)cc1
inactive: NCI-H23 lung 93.4% | NCI-H226 lung 88.7% | NCI-H322M lung 94.3% | HOP-62 NSCLC 96.4% | NCI-H460 lung 107% | HOP-92 NSCLC 82.1% | NCI-H522 lung 30.7% | A549/ATCC NSCLC 107% | COLO 205 colon 85.5%
active: 786-0 renal -80.7%

Fc1ccc(NCCS)cc1
inactive: NCI-H23 lung 97.4% | NCI-H226 lung 104% | NCI-H322M lung 103% | HOP-62 NSCLC 99.6% | NCI-H460 lung 102% | HOP-92 NSCLC 103% | NCI-H522 lung 90% | A549/ATCC NSCLC 92.7% | COLO 205 colon 108%

c1ccc(-c2cccc(-c3ccccn3)n2)nc1
active: NCI-H226 lung 4.69% | HOP-62 NSCLC 7.3% | NCI-H460 lung 3.53% | A549/ATCC NSCLC 9.52% | COLO 205 colon 4.26%
inactive: NCI-H23 lung 21.3% | NCI-H322M lung 26.9% | HOP-92 NSCLC 42.4% | NCI-H522 lung 18.3% | 786-0 renal 16.2%

CN(C)CCN(C)CC(C)(C)C(=O)/C=C/c1ccc(Cl)c(Cl)c1
active: NCI-H23 lung -83.2% [100 µM] | NCI-H226 lung -64.1% [100 µM] | NCI-H322M lung -98.4% [100 µM] | HOP-62 NSCLC -92.9% [100 µM] | NCI-H460 lung -72.8% [100 µM] | HOP-92 NSCLC -89.4% [100 µM] | NCI-H522 lung -89.5% [100 µM] | A549/ATCC NSCLC -82% [100 µM] | 786-0 renal -93.6% [100 µM] | COLO 205 colon -90.3% [100 µM]

O=C(CCl)N1c2ccccc2Sc2c1ccc1ccccc21
inactive: NCI-H23 lung 48.6% | NCI-H226 lung 68.1% | NCI-H322M lung 106% | HOP-62 NSCLC 90.6% | NCI-H460 lung 81.7% | HOP-92 NSCLC 64.6% | A549/ATCC NSCLC 95.2% | 786-0 renal 88.9% | COLO 205 colon 65.7%
active: NCI-H522 lung -79.2%
